Data as given in PubChem BioAssay (Tox21).
Inconclusive results are not listed. The source made the active and inactive calls. Calls come from the whole dose curve; as a rule, active = well fitted curve in the direction sought with a large enough effect in the repeat runs; inconclusive = weak or mixed curves; inactive = no such curve, though single readings can be large; an effect the other way counts as inactive or inconclusive.

Tests used:
[1] = A CellTox Green Cytotoxicity Assay to monitor cytotoxicity in HEK293 cells - 32 hour (AID 1224881); note: nearly all actives have a fitted effect of over 40% in size
Outline: (§1)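 HEK293 cells, 600/well, were preincubated 5 hours and then exposed to compounds at 37 C for up to 40 hours. A cell-impermeant cyanine dye staining dead-cell DNA was read by fluorescence at 0, 8, 16, 24, 32 and 40 h time points.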

[2] = A CellTox Green Cytotoxicity Assay to monitor cytotoxicity in HepG2 cells - 0 hour (AID 1224882); note: nearly all actives have a fitted effect of over 35% in size
Outline: (§2)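 HepG2 cells, 600/well, preincubated 5 h with CellTox Green dye, then exposed to Tox21 compounds in DMSO at 37 C for up to 40 h. Dead-cell DNA fluorescence read at the indicated time point.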

[3] = A CellTox Green Cytotoxicity Assay to monitor cytotoxicity in HepG2 cells - 32 hour (AID 1224883); note: nearly all actives have a fitted effect of over 50% in size; note: potency is the fitted concentration of half-maximal effect
Outline: as §2

[4] = A CellTox Green Cytotoxicity Assay to monitor cytotoxicity in HEK293 cells - 8 hour (AID 1224884); note: nearly all actives have a fitted effect of over 35% in size
Outline: as §1

[5] = qHTS RealTime-Glo MT Cell Viability Assay in HepG2 cells - 16 hour (AID 1224885); note: nearly all actives have a fitted effect of over 50% in size
Outline: (§3)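 Luminescence read-out: viable HepG2 cells reduce a prosubstrate to a NanoLuc substrate, giving a signal proportional to live cell number. Reads taken at 0, 8, 16, 24, 32 and 40 h of compound exposure at 37 C.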

[6] = qHTS RealTime-Glo MT Cell Viability Assay in HEK293 cells - 24 hour (AID 1224886); note: nearly all actives have a fitted effect of over 50% in size; note: potency is the fitted concentration of half-maximal effect; for activity change, negative = cytotoxicity: top concentration of the series differs between compounds
Outline: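 Nonlytic real-time viability readout: viable cells convert prosubstrate to NanoLuc substrate, giving luminescence proportional to live cell number. HEK293, 600 cells/well, compound added after 5 h, continuous culture at 37 C.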

[7] = qHTS RealTime-Glo MT Cell Viability Assay in HEK293 cells - 8 hour (AID 1224887); note: nearly all actives have a fitted effect of over 50% in size; note: potency is the fitted concentration of half-maximal effect; for activity change, negative = cytotoxicity: top concentration of the series differs between compounds
Outline: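 600 cells/well were plated with the nonlytic NanoLuc/prosubstrate reagent, pre-incubated 5 h, then given 23 nL of compound in DMSO. Incubation at 37 C for 40 h, with luminescence from viable-cell-reduced substrate read repeatedly from 0 h.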

[8] = A CellTox Green Cytotoxicity Assay to monitor cytotoxicity in HEK293 cells - 16 hour (AID 1224888); note: nearly all actives have a fitted effect of over 35% in size
Outline: as §1

[9] = qHTS RealTime-Glo MT Cell Viability Assay in HepG2 cells - 0 hour (AID 1224889); note: nearly all actives have a fitted effect of over 50% in size
Outline: as §3

[10] = A CellTox Green Cytotoxicity Assay to monitor cytotoxicity in HepG2 cells - 8 hour (AID 1224890); note: nearly all actives have a fitted effect of over 45% in size
Outline: as §2
% is set by controls: 0 for no effect and ±100 for the full control effect.

Nc1cnn([C@@H]2O[C@H](CO)[C@@H](O)[C@H]2O)c(=O)n1
inactive: Potency [1] | Potency [2] | Potency [3] | Potency [4] | Potency [5] | Potency [6] | Potency [7] | Potency [8] | Potency [9] | Potency [10]

N#Cc1c(F)cccc1F
inactive: Potency [1] | Potency [2] | Potency [3] | Potency [4] | Potency [5] | Potency [6] | Potency [7] | Potency [8] | Potency [9] | Potency [10]

Cc1c(Cn2ccnc2)c2ccccc2n1CCC(=O)O
inactive: Potency [1] | Potency [2] | Potency [3] | Potency [4] | Potency [5] | Potency [6] | Potency [7] | Potency [8] | Potency [9]

O=C(O)/C=C/c1cnc[nH]1
inactive: Potency [1] | Potency [2] | Potency [3] | Potency [4] | Potency [5] | Potency [6] | Potency [7] | Potency [8] | Potency [9] | Potency [10]

NC[C@H]1O[C@H](O[C@H]2[C@H](O)[C@@H](O[C@H]3O[C@H](CO)[C@@H](O)[C@H](N)[C@H]3O)[C@H](N)C[C@@H]2N)[C@H](O)[C@@H](O)[C@@H]1O
inactive: cytotoxicity increase [1] 10.5% [at 6.97 µM] | cytotoxicity [2] 1.08% [at 6.97 µM] | cytotoxicity increase [3] 13.2% [at 6.97 µM] | cytotoxicity increase [4] 7.24% [at 6.97 µM] | activity change, negative = cytotoxic [5] 2.6% [at 6.97 µM] | activity change, negative = cytotoxicity [6] 13.6% [at 6.97 µM] | activity change, negative = cytotoxicity [7] 2.67% [at 6.97 µM] | activity change [8] 6.94% [at 6.97 µM, hits give high values] | activity change, negative = cytotoxicity [9] 17.3% [at 6.97 µM] | cytotoxicity increase [10] 21.1% [at 6.97 µM]

CC(=O)OC/C=C/c1ccccc1
inactive: Potency [1] | Potency [2] | Potency [3] | Potency [4] | Potency [5] | Potency [6] | Potency [7] | Potency [8] | Potency [9] | Potency [10]

NCc1ccccc1
inactive: Potency [1] | Potency [2] | Potency [3] | Potency [4] | Potency [5] | Potency [6] | Potency [7] | Potency [8] | Potency [9]

CCc1nn(C2CCCCC2)c2cc(C3(C#N)CCC(C(=O)O)CC3)ccc12 (configuration not stated)
inactive: Potency [1] | Potency [2] | Potency [3] | Potency [4] | Potency [5] | Potency [6] | Potency [7] | Potency [8]

Nc1ccc(C(=O)N2CC3CC(CN(Cc4ccccc4)C3)C2)cc1
inactive: Potency [1] | Potency [2] | Potency [3] | Potency [4] | Potency [5] | Potency [6] | Potency [7] | Potency [8] | Potency [9]

O=C(O)Cc1sc(-c2ccccc2)nc1-c1ccc(Cl)cc1
inactive: Potency [1] | Potency [2] | Potency [3] | Potency [4] | Potency [5] | Potency [6] | Potency [7] | Potency [8] | Potency [9]

CCCCCC(CO)CCC (configuration not stated)
inactive: Potency [1] | Potency [2] | Potency [3] | Potency [4] | Potency [5] | Potency [6] | Potency [7] | Potency [8] | Potency [9]

CN1CCC[C@@H]1c1cccnc1
inactive: Potency [1] | Potency [2] | Potency [3] | Potency [4] | Potency [5] | Potency [6] | Potency [7] | Potency [8] | Potency [9]

O=c1c2ccccc2nnn1CCl
inactive: Potency [1] | Potency [2] | Potency [3] | Potency [4] | Potency [5] | Potency [6] | Potency [7] | Potency [8] | Potency [9] | Potency [10]

CC(C(=O)O)c1ccc(-c2ccccc2)c(F)c1 (configuration not stated)
inactive: Potency [1] | Potency [2] | Potency [4] | Potency [5] | Potency [6] | Potency [7] | Potency [8] | Potency [9]
active: Potency [3] 54.9 µM

CCCCCCCCCCCCCCC1CO1 (configuration not stated)
inactive: Potency [1] | Potency [2] | Potency [3] | Potency [4] | Potency [5] | Potency [6] | Potency [7] | Potency [8] | Potency [9]

CCOc1ccc(NC(=O)CC(C)=O)cc1
inactive: Potency [1] | Potency [2] | Potency [3] | Potency [4] | Potency [5] | Potency [6] | Potency [7] | Potency [8] | Potency [9]

CCCCOCCOCCOCCOCCO
inactive: Potency [1] | Potency [2] | Potency [3] | Potency [4] | Potency [5] | Potency [6] | Potency [7] | Potency [8] | Potency [9] | Potency [10]

CC(C)NCC(O)COc1ccc(CC(N)=O)cc1 (configuration not stated)
inactive: Potency [1] | Potency [2] | Potency [3] | Potency [4] | Potency [5] | Potency [6] | Potency [7] | Potency [8] | Potency [9] | Potency [10]

O=C(O)COC(=O)Cc1ccccc1Nc1c(Cl)cccc1Cl
inactive: Potency [1] | Potency [2] | Potency [3] | Potency [4] | Potency [5] | Potency [6] | Potency [7] | Potency [8] | Potency [9] | Potency [10]

NC1CCN(c2nc3c(cc2F)c(=O)c(C(=O)O)cn3-c2ccc(F)cc2F)C1 (configuration not stated)
inactive: Potency [1] | Potency [2] | Potency [3] | Potency [4] | Potency [5] | Potency [6] | Potency [7] | Potency [8] | Potency [9]

CCCc1ccccc1
inactive: Potency [1] | Potency [2] | Potency [3] | Potency [4] | Potency [5] | Potency [6] | Potency [7] | Potency [8] | Potency [9]

Cc1nc2ccccc2n1Cc1ccc(Cl)cc1
active: Potency [6] 1.9 µM | Potency [7] 8.49 µM
inactive: Potency [1] | Potency [2] | Potency [3] | Potency [4] | Potency [5] | Potency [8] | Potency [9] | Potency [10]

CC(=O)O[C@H]1C[C@@H]2CC[C@@H]3[C@H](CC[C@@]4(C)[C@H]3C[C@H]([N+]3(C)CCCCC3)[C@@H]4OC(C)=O)[C@@]2(C)C[C@@H]1N1CCCCC1
inactive: Potency [1] | Potency [2] | Potency [3] | Potency [4] | Potency [5] | Potency [6] | Potency [7] | Potency [8] | Potency [9] | Potency [10]
